# Bioassay records deposited in PubChem BioAssay by several laboratories.
# Compounds with a hit are over-represented: about 3.5% of the library has one in this group of screens.
# Rv3671c protease – inhibits the M. tuberculosis serine protease Rv3671c. inhibition, % at 5.96 µM. 320,000 tested, 0.048% active; in the data active means inhibition above about 38%;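 further: extracellular domain of Rv3671c used as enzyme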
# Mtb bLac sens – beta-lactam sensitization of Mtb H37Rv | M. tuberculosis H37Rv growth with meropenem, percent inhibition | inhibition, % at 25 µM | 330,000 tested, 0.27% active; call rule not given here;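 further: growth measured after seven days incubation then overnight dye step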
# GDH-TPI counter-1 – GDH-TPI coupled enzyme inhibition counter-screen | GDH-TPI coupled enzyme counterscreen, NADH absorbance | inhibition, % at 4.8 µM | AID 588335 | 360,000 tested, 1.2% active; in the data active means inhibition above about 30%
# Mtb FBA inh – Mtb fructose-bisphosphate aldolase inhibition; 360,000 tested, 2.3% active; inhibition, % at 1 µM; purified M. tuberculosis FBA, fluorescence read-out; P9WQA3
# Mtb UGM inh – inhibitors of M. tuberculosis UDP-galactopyranose mutase. purified UGM, fluorescence polarization probe displacement. inhibition, % at 10 µM. 320,000 tested, 0.06% active. AID 504406; in the data active means inhibition above about 10%, passing the limit was not always enough
# Target sequence (P9WIQ1 whole entry, looked up): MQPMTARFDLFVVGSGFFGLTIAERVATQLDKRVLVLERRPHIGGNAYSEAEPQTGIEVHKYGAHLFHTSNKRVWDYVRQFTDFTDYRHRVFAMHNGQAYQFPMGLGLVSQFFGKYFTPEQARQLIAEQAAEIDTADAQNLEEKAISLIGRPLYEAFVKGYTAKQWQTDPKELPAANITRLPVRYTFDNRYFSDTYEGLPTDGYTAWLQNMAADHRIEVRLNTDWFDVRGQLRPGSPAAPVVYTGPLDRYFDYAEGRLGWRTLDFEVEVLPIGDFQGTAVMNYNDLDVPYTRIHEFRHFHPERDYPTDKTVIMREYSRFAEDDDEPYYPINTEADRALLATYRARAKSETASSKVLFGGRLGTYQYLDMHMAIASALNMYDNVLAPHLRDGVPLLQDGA
# Mtb FBA confirm – confirmation of M. tuberculosis fructose-bisphosphate aldolase inhibitors; shares compounds with Mtb FBA inh; purified M. tuberculosis FBA, fluorescence read-out; inhibition, % at 1 µM; 5,600 tested, 78% active; AID 651616
# GDH-TPI counter-2 – inhibits GDH-TPI coupling enzymes, flagging Mtb FBA hits; shares compounds with Mtb FBA inh; GDH-TPI coupled enzyme counterscreen, fluorescence; inhibition, % at 1 µM; 5,600 tested, 81% active; AID 652141; in the data active means inhibition above about 10%
# Numbers stand for hits; – = inactive; ? = inconclusive; · = not tested or not shown; + = active, no number. Unless noted, no stated cut-off is given here; in the data, active means inhibition above about 27%; inactive means the rest.
SMILES,Rv3671c protease,Mtb bLac sens,GDH-TPI counter-1,Mtb FBA inh,Mtb UGM inh,Mtb FBA confirm,GDH-TPI counter-2
O=C(COc1ccc2ccc(=O)oc2c1)NC(Cc1ccc(Cl)cc1)C(=O)O (stereo not given),–,–,–,–,–,·,·
CC(C)c1ccc(NC(=O)C2=NNC(=O)CC2)cc1,–,–,–,–,–,·,·
CN(CC(=O)Nc1ccccc1Cl)C(=O)COC(=O)c1cc(S(=O)(=O)N(C)C)ccc1N1CCCC1,–,–,–,–,–,·,·
COC(=O)c1ccc2c(c1)C(C)(C)C(/C=C/c1ccc(OC)c(OC)c1OC)=[N+]2C,–,–,–,47.5,–,77.6,57.2
Cc1cc(NC(=O)CCC(=O)N(c2ccccc2)C(C(=O)NC2CCCC2)c2ccccc2)no1 (stereo not given),–,–,–,–,–,·,·
CCCc1cc(=O)oc2cc(OC3CCCCC3=O)ccc12 (stereo not given),·,–,–,45,–,–,22
N#Cc1c(C(F)(F)F)cc(-c2ccccc2)nc1SCCN1CCOCC1,–,–,–,47,–,–,–
CCOC(=O)c1[nH]c2ccc(OC)cc2c1NC(=O)CN1CCC2(CC1)OCCO2,–,–,–,47,–,134,104
CCCn1c(O)c(N=NC(=O)CNC(=O)/C=C/c2ccc(OC)cc2)c2ccccc21,–,–,–,–,–,·,·
Cc1ccc(C)c(N(CC(=O)Nc2ccc(-c3nc4ccc(C)cc4s3)cc2)S(C)(=O)=O)c1,–,–,–,–,–,·,·
CCc1sc(C(=O)Nc2ccc3nc(C)sc3c2)cc1C,–,–,–,–,–,·,·
N#Cc1ccc(C(=O)OCC(=O)N2CCN(C(=O)c3ccco3)CC2)cc1,–,–,–,–,–,·,·
Cc1ccc(NC(=S)N/N=C/c2cccn2Cc2ccccc2F)cc1,–,–,–,–,–,·,·
CC(C)n1ncc2c(C(=O)NCc3cccnc3)cc(C3CC3)nc21,·,·,–,53.6,·,+,+
COc1ccc(-c2nc3n(c(=O)c2C#N)CCS3)cc1,–,–,–,28.1,–,32.4,27.9
C[C@H](NC(=O)c1nc[nH]c1C(=O)N1CCNCC1)C(=O)OC(C)(C)C,–,–,–,–,–,·,·
O=C(O)Cc1ccc(NS(=O)(=O)c2ccc3ccccc3c2)cc1,–,–,–,–,–,·,·
C=CCNc1nc(NCC)nc(N2CCOCC2)n1,–,–,–,–,–,·,·
COCCNc1oc(-c2ccccc2Cl)nc1C#N,–,–,–,–,–,·,·
CCC(=O)N(Cc1ccco1)Cc1cc2cc3c(cc2[nH]c1=O)OCO3,–,–,–,39.7,–,+,152.1
CCCc1cc(=O)oc2cc(C)cc(OCC(=O)N3CCC(C(=O)O)CC3)c12,–,–,–,96.5,–,72.7,64.7
O=c1c2c(nc3c(-c4ccccc4)c[nH]n13)CCC2,–,–,–,43,–,59,38
CCOC(=O)c1ccc(-n2c(O)c(/C=N/NC(=O)C3COc4ccccc4O3)c3ccccc3c2=O)cc1 (stereo not given),–,–,–,–,–,·,·
O=C(Oc1ccc(/C=N/Nc2ccccc2)cc1)c1ccccc1,–,–,–,–,–,·,·
COc1ccc(-c2ccc3oc(-c4ccc(OC)cc4)c(C#CCCO)c3c2)cc1,–,–,–,–,–,·,·
SMILES,Rv3671c protease,Mtb bLac sens,GDH-TPI counter-1,Mtb FBA inh,Mtb UGM inh,Mtb FBA confirm,GDH-TPI counter-2
c1cc(Nc2ncnc3sc4c(c23)CCC4)ccn1,–,–,–,60.1,–,–,–
CCN(CC)Cc1c(O)ccc2c(=O)c(-c3ccccc3)coc12,–,–,–,69.4,–,61.4,42.8
CCOc1ccccc1C1C2=C(COC2=O)Nc2cc3c(cc21)OCO3 (stereo not given),–,–,–,–,–,·,·
O=C(CSc1nnc(-c2cccnc2)o1)Nc1nccs1,–,–,–,–,–,·,·
C[C@@H]1CCCCO[C@@H](CN(C)C(=O)C2CCCCC2)[C@@H](C)CN([C@H](C)CO)C(=O)c2cc(NC(=O)NC3CCCCC3)ccc2O1,·,·,–,–,·,·,·
COC(=O)C1CN(C(=O)C(C)Oc2ccc(F)cc2)c2ccccc2O1 (stereo not given),–,–,–,–,–,·,·
CC1(C)Cc2c(c(-c3ccco3)nc3sc4c(NCCCO)ncnc4c23)CO1,–,–,48.1,36.6,–,43.3,24.1
NC(=S)N=Nc1c(O)[nH]c2cc(F)c(F)cc12,–,–,–,–,–,·,·
O=C(CCCOc1ccccc1)NN1C(=O)NC2(CCCCC2)C1=O,–,–,–,–,–,·,·
CCC(CC)C(=O)Nc1nnc(-c2cccs2)s1,–,–,–,36,–,88,75
Cc1cccc(N(CC(=O)NC2CCCCC2)C(=O)CCC(=O)Nc2ccccn2)c1,–,–,·,·,–,·,·
O=C(N/N=C/c1ccc(N2CCOCC2)cc1)C1COc2ccccc2O1 (stereo not given),–,–,–,38.2,–,43.6,41.5
CCCC(O)(c1ccc(Cl)cc1)C(CN1CCOCC1)c1ccc(Cl)cc1 (stereo not given),–,?,–,30.5,–,97.4,69.8
COC(=O)c1cc(C#N)c(N2CC(C)OC(C)C2)nc1C (stereo not given),–,–,–,35.0,–,65.2,44.0
C=CCC1(CC=C)CCCN1C(=O)c1cc(COc2ccccc2SC)on1,–,?,–,–,–,·,·
CCN(CC)C(=O)COc1ccc2c(c1)C(=O)CC(C)(C)O2,–,–,–,59,–,87,72
CCc1c(C)c2ccc(OCC(=O)NCC3CCC(C(=O)O)CC3)cc2oc1=O (stereo not given),–,–,–,79,–,56,36
Cn1c(=O)c2cc(NC(=O)Cc3cccc4ccccc34)ccc2n1-c1ccccc1,·,·,–,–,·,·,·
CC(=O)c1ccc(/C=C/c2nc3ccccc3n2C)o1,–,–,–,46,–,–,17
CCN(C(=S)Nc1cc(S(=O)(=O)N2CCOCC2)ccc1Cl)c1cccc2ccccc12,–,–,–,48.2,–,82.1,56.2
O=C(NCC(O)CO)c1ccc2[nH]c3ccccc3c2c1 (stereo not given),–,–,–,63.4,–,135.0,107.5
Cc1c(C(=O)Nc2ccc(F)cc2)c2ccccn2c1CCc1ccncc1,–,–,–,32.1,–,+,+
c1ccc(CNc2cnccn2)cc1,–,–,–,69,–,108,93
Cc1ccccc1C(=O)c1cccn1CC(=O)NCc1ccccc1Cl,–,–,–,–,–,·,·
COC(=O)c1cnn2c3c(c(C)nc12)CCCC3,–,–,–,74.3,–,130.2,106.9
COc1ccccc1-c1cnc(C(O)c2ccc(F)cc2C)[nH]1 (stereo not given),·,·,–,–,·,·,·
CCCCN(CCCC)Cc1cc(=O)oc2cc(OC)ccc12,·,·,·,44.8,·,+,+
